Measured values as given in PubChem BioAssay (NCI).
Where “and” joins values, the source holds several entries; their conditions need not be identical. Equal values may be shown once. Compounds without any hit were thinned out: in the full panel of roughly 83,000, 20% have a hit.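 A percent growth of 40 corresponds to 60% growth inhibition; 0 means no net growth; -100 means all cells died. Active threshold: below 10.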 Calls of active or inactive are those of the source.

System: MDA-MB-468 breast
Experiment: NCI-60 one-dose screen, 48 h (100 = growth as untreated, 0 = no growth, -100 = all killed)
Settings: 10 µM unless noted

| Compound | growth |
| --- | --- |
| COC(=O)[C@@H](C)C[C@H](Cc1ccccc1)NC(=O)c1cccc([C@@H](C[C@H](C(C)C)N(C)C(=O)[C@@H](NC(=O)[C@H]2CCCCN2C)C2CC2)OC(C)=O)n1 | 35.3% (inactive) |
| COC(=O)[C@@H](C)C[C@H](Cc1ccccc1)NC(=O)c1csc([C@@H](C[C@H](C(C)C)N(C)C(=O)[C@@H](NC(=O)CN(C)C)C2CC2)OC(C)=O)n1 | -0.222% (active) |
| Oc1c(Cl)cc(Cl)c2ccccc12.[Cu+2] | 101% (inactive) |
| COc1ccc(OC)c(/C=C(/C)[N+](=O)[O-])c1 | -40.8% (active) |
| CC1(C)N=C(N)N=C(N)N1c1ccc(OCCCCNC(=O)Nc2cccc(S(=O)(=O)F)c2)c(Cl)c1 | 40.9% (inactive) |
| n1nc(-c2nonc2-c2nn[nH]n2)n[nH]1 | 101% (inactive) |
| [Br][Pb]([c]1ccccc1)([c]1ccccc1)[c]1ccccc1 | -88.2% (active) |
| CC[C@H](C)[C@H](NC(=O)c1cnccn1)C(=O)N(C)[C@H](C[C@@H](OC(C)=O)c1nc(C(=O)N[C@@H](Cc2ccccc2)C[C@H](C)C(=O)OC)cs1)C(C)C | 31.5% (inactive) |
| COc1ccc(/C=C\[N+](=O)[O-])cc1OC | 53.6% (inactive) and 11.6% (inactive) |
| CNC(=O)Oc1cccc(OC)c1 | 106% (inactive) |
| COC1CC2c3ccccc3C1C(C)=[N+]2C (stereo not given) | 96.4% (inactive) |
| Oc1cc[c]([Hg][Cl])cc1 | 93.6% (inactive) |
| COc1cc([C@@H]2c3cc4c(cc3[C@H](OC(C)=O)[C@H]3COC(=O)[C@@H]23)OCO4)cc(OC)c1OC | -40.2% (active) |
| C=CC1=C[C@@H]2[C@@H]3O[C@]4(CC[C@H](O4)[C@@H](C)C[C@@H](O)C3=O)C[C@H](O)C3=NCC[C@@]32CC1 | -56% (active) |
| Cc1ccc(NC(=O)CBr)cc1 | 98.5% (inactive) |
| O=C1NC2(CCNCC2)Nc2ccccc21 | 98.8% (inactive) |
| CC[C@H](C)[C@@H]1OC(=O)C(C)(C)[C@H](O)[C@H](Cc2ccccc2)OC(=O)[C@H](C(C)C)OC(=O)[C@@H](NC(=O)c2cccc(NC=O)c2O)[C@@H](C)OC1=O | 9.86% (active) |
| CN(C)CC(C(=O)Cc1ccccc1)c1ccccc1 (stereo not given) | -29.8% (active) |
| O=C(CC1(O)C(=O)N(Cc2ccccc2)c2ccccc21)c1ccc(C(=O)NCC2CCC3(CC2)OOC2(CCCCC2)OO3)cc1 (stereo not given) | -56.6% (active) |
| Cc1cc(C(C)(C)C)ccc1O | 99.3% (inactive) |

| Compound | growth |
| --- | --- |
| COC(=O)[C@@H](C)C[C@H](Cc1ccccc1)NC(=O)c1nc([C@@H](C[C@H](C(C)C)N(C)C(=O)[C@@H](NC(=O)[C@H]2CCCN2C)C(C)C)OC(C)=O)sc1C | 1.81% (active) |
| O=S(OO)c1cc(Cl)c(O)c(Cl)c1 (stereo not given) | 112% (inactive) |
| COc1cc([N+](=O)[O-])c2nc(C)ccc2c1[N+](=O)[O-] | -9.11% (active) |
| O=[N+]([O-])c1ccc2cnn(CSP(=S)(c3ccccc3)c3ccccc3)c2c1 | 43.1% (inactive) |
| C[C@]12CCC3[C@@H](C[C@@H]4SC(Nc5ccccc5)=N[C@@]45CC(=O)CC[C@]35C)[C@@H]1CCC2=O (stereo not given in full) | -26.8% (active) |
| O=C(NCCN1CC1)C(=O)NCCN1CC1 | 81.3% (inactive) |
| COc1ccc(C2=N[C@@H](Cc3ccccc3)C(=O)Nc3ccsc32)cc1 | 8.23% (active) |
| Brc1ccc2c(c1)c(-c1nc(-c3c[nH]c4ncccc34)cs1)cn2CCN1CCOCC1 | 34.2% (inactive) |
| COc1ccc2c(c1)c(-c1nc(-c3c[nH]c4ncccc34)cs1)cn2CCN1CCOCC1 | 0.314% (active) |
| O=C1C=C2C(=CCOC2O)O1 (stereo not given) | -55.5% (active) |
| Nc1ccc2c(c1)Cc1cc(N)ccc1-2 | 67.3% (inactive) |
| O=P(N1CC1)(N1CC1)N1CCc2ccccc21 | 95.2% (inactive) |
| COc1ccc(C/C(C)=C(\c2ccc(OCCN3CCOCC3)cc2)c2ccc(OC(=O)Cc3ccccc3)cc2)cc1 | -33.4% (active) |
| COC(=O)C12CC(NC(=O)c3csc([C@@H](C[C@H](C(C)C)N(C)C(=O)[C@@H](NC(=O)[C@H]4CCCCN4C)C4CC4)OC(C)=O)n3)(C1)C2 | 30.1% (inactive) |
| O=[P+](O)c1cccnc1 | 99.1% (inactive) |
| CC[CH2][Sn]([Cl])([Cl])[CH2]CC | 22.4% (inactive) |
| C/C(=N/OC(=O)N(C)C)c1ccc(Cl)cc1Cl | 114% (inactive) |
| CN(C)c1ccc([N+](=O)[O-])c([N+](=O)[O-])c1 | 110% (inactive) and 95.6% (inactive) |
| C#Cc1ccc2c(c1)C(c1ccccc1)=NCC(=O)N2C | 20.8% (inactive) |
| C[C@@H]1C[C@@]2(C)[C@@H](CC[C@@H]3[C@@H]2CC[C@]2(C)C(=O)CC[C@@H]32)CC1=O | 95.4% (inactive) |
